Experimental data as given in PubChem BioAssay (NCATS).
Where “and” joins values, the source holds several entries; their conditions need not be identical. Equal values may be shown once. Records with an inconclusive call do not appear. Calls of active or inactive are those of the source. Unless noted, calls come from the whole dose curve; as a rule, active = well fitted curve in the direction sought with a large enough effect; inconclusive = small, poorly fitted or top-dose-only effect, or another doubt; inactive = no such curve, though single readings can be large; an effect the other way counts as inactive or inconclusive.

Experiments:
[1] = Cell Viability - HepG2 (AID 433; calls by dose curve;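 note: potency is the fitted concentration of half-maximal effect; potency for ATP loss meaning cytotoxicity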); conditions: qHTS
Outline: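 Cytotoxicity read as ATP loss (CellTiter-Glo luminescence) after 40 hr compound exposure of HepG2, 1500 cells/well, 37 °C. AC50 by Hill equation; 0% set by DMSO, 100% inhibition by 100 uM tamoxifen.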

[2] = Cell Viability - MRC5 (AID 434; calls by dose curve;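 note: potency is the fitted concentration of half-maximal effect; cells exposed to compound for 40 hours at 37 °C; potency reflects cytotoxicity seen as loss of intracellular ATP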); conditions: MRC5 lung fibroblast viability, qHTS
Outline: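 Decrease in intracellular ATP, quantified by luciferase light output, reflects compound toxicity toward MRC5 cells exposed for 40 hr in complete culture medium. Concentration-response curves, scaled between DMSO and 100 uM tamoxifen, gave AC50 values.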

[3] = Cell Viability - Mesenchymal (AID 546); conditions: mesenchymal cells viability, qHTS; series mostly up to 91.7 µM;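 note: cells exposed to compound for 40 hours before reading; 0% = DMSO only and -100% = 100 µM tamoxifen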
Outline: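 In this qHTS cytotoxicity format, glomerulus-derived human mesenchymal kidney cells received compound for 40 hr, then luciferase-based ATP quantitation. Concentration-response data were fitted with the Hill equation.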

[4] = Cellular Toxicity (caspase-3) SK-N-SH (AID 661); conditions: SK-N-SH caspase-3 activation, qHTS; series mostly up to 91.7 µM;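 note: cells exposed to compound for 16 hours; 0% = DMSO basal and 100% = 10 µM staurosporine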
Outline: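 Luminescent Caspase-Glo 3/7 read-out after 16 hr compound exposure of SK-N-SH neuroblastoma cells at 37 °C. Signal increase normalized to DMSO (basal) and 10 uM staurosporine (100%); AC50 from Hill equation fits of qHTS concentration-response data.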

[5] = Cellular Toxicity (caspase-3) H-4-II-E (AID 663); conditions: H-4-II-E rat hepatoma; Potency: caspase-3 activation; series mostly up to 92.2 µM;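 note: cells exposed to compound for 16 hr before readout; 0% = DMSO basal and 100% = 100 µM tamoxifen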
Outline: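 Caspase 3/7 activation measured in H-4-II-E cells in complete culture medium after 16 hr treatment at 37 °C, using luciferase-coupled substrate readout; AC50 values come from Hill-equation fits of normalized concentration-response data.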

[6] = MultiTox-Fluor Cytotoxicity Assay - LYMP1-003 - Live Cells (AID 962); conditions: LYMP1-003 lymphoblastoid cells, MultiTox-Fluor live-cell protease fluorescence; series mostly up to 92.2 µM;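 note: cells exposed to compound for 16 hours at 37 °C; 0% = DMSO only and full loss = 92 µM tetraoctylammonium bromide; cytotoxic hits lower the live-cell protease signal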
Outline: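 Readout: live-cell fluorescence (Ex/Em=405/510) from GF-AFC cleavage after 60 min MultiTox-Fluor reagent at room temperature. Lymphoblastoid LYMP1-003 cells, 16 hr compound treatment, 37 C. Concentration-response fitted to standard Hill equation for AC50.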

[7] = Cell Viability - LYMP2-005 (AID 967); conditions: LYMP2-005 lymphoblastoid cell viability; series mostly up to 92.2 µM;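 note: plate controls were DMSO only for no effect and 92 µM tetraoctylammonium bromide control for full effect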
Outline: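 LYMP2-005 human lymphoblastoid cells (2500/well) were treated with compounds for 24 h at 37 C. Intracellular ATP was then measured by CellTiter-Glo luminescence after 30 min at room temperature. AC50 values came from Hill-equation fits of qHTS concentration-response data.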

[8] = Cell Viability - LYMP2-021 (AID 974); conditions: LYMP2-021 lymphoblastoid cells viability; series mostly up to 92.2 µM;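 note: compound exposure lasts 24 hours at 37 °C; % is set by controls: 0 for no effect and ±100 for the full control effect; nearly all actives have a fitted effect of over 55% in size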
Outline: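 ATP luminescence (CellTiter-Glo, 30 min RT) after 24 h compound exposure at 37 C; 2500 human lymphoblastoid cells/well, 5 h settle beforehand. Cytotoxicity = concentration-dependent ATP drop, AC50 by Hill fit.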

[9] = Cell Viability - LYMP2-023 (AID 975); conditions: LYMP2-023 lymphoblastoid cell viability; series mostly up to 92.2 µM;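 note: cellular ATP measured by luciferase luminescence as viability proxy; plate controls were DMSO only for no effect and 92 µM tetraoctylammonium bromide control for full effect; nearly all actives have a fitted effect of over 55% in size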
Outline: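 CellTiter-Glo luminescence after 30 min at room temperature; decrease in intracellular ATP reflects toxicity. Cells: human lymphoblastoid line, 2500/well, 24 hr compound exposure at 37 C. AC50 fitted to standard Hill equation from concentration-response.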

[10] = Cell Viability - LYMP2-006 (AID 978); conditions: LYMP2-006 lymphoblastoid cell viability, qHTS; series mostly up to 92.2 µM; note: % is set by controls: 0 for no effect and ±100 for the full control effect; nearly all actives have a fitted effect of over 60% in size
Outline: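 Potency values are Hill-fit AC50s for decreases in intracellular ATP (CellTiter-Glo luminescence). LYMP2-006 lymphoblastoid cells, 2500 per well, were exposed to compound in complete culture medium for 24 hr at 37 C.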

[11] = Cell Viability - LYMP2-007 (AID 979); conditions: LYMP2-007 lymphoblastoid cell viability; series mostly up to 92.2 µM;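 note: cells exposed to compound for 24 h before reading; 0% = DMSO only and the negative end = 92 µM tetraoctylammonium bromide; nearly all actives have a fitted effect of over 60% in size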
Outline: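 qHTS cytotoxicity: 2500 cells/well, 5 hr 37 C settle, compound 24 hr 37 C, CellTiter-Glo 30 min RT, luminescence. Decrease in ATP = toxicity. AC50 by standard Hill equation; tetraoctylammonium bromide positive control.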

[12] = biological target: Vitamin D3 receptor (Homo sapiens) (UniProt P11473); experiment: qHTS assay for small molecule antagonists of vitamin D receptor signaling (AID 588541; calls by dose curve;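 note: receptor activated by calcitriol during compound treatment; % is set by controls: 0 for no effect and ±100 for the full control effect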); conditions: HEK293T VDR-UAS-bla, beta-lactamase ratio, antagonist mode; series mostly up to 76.7 µM
Vitamin D3 receptor (Homo sapiens), sequence (P11473 whole entry, looked up): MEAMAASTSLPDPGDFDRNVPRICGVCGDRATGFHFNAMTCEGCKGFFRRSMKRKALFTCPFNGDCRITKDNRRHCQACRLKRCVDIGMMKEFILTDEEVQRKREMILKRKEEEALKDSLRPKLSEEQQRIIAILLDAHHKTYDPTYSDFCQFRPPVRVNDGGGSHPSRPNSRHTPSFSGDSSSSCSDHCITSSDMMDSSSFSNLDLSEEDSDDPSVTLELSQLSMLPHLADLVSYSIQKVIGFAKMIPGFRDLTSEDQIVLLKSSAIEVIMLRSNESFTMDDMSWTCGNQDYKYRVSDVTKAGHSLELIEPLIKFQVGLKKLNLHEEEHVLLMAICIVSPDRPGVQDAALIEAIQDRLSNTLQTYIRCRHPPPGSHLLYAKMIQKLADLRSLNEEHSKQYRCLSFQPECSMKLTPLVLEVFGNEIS
Outline: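 VDR-UAS-bla HEK293T cells (2000/well, 2% charcoal-stripped FBS) were treated with titrated compounds plus 1-alpha,25-dihydroxyvitamin D3 (50 nM or 3 nM final) for 16 h at 37 C. CCF4 beta-lactamase fluorescence was read; Hill fits gave IC50.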

[13] = biological target: Retinoic acid receptor RXR-alpha (Homo sapiens) (UniProt P19793); experiment: qHTS assay for small molecule agonists of retinoid X receptor alpha signaling (AID 588544; calls by dose curve;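 note: 0% = DMSO basal wells and 100% = reference agonist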); conditions: HEK293T RXRa-UAS-bla, beta-lactamase reporter, 18 h; series mostly up to 76.7 µM
Retinoic acid receptor RXR-alpha (Homo sapiens), sequence (P19793 whole entry, looked up): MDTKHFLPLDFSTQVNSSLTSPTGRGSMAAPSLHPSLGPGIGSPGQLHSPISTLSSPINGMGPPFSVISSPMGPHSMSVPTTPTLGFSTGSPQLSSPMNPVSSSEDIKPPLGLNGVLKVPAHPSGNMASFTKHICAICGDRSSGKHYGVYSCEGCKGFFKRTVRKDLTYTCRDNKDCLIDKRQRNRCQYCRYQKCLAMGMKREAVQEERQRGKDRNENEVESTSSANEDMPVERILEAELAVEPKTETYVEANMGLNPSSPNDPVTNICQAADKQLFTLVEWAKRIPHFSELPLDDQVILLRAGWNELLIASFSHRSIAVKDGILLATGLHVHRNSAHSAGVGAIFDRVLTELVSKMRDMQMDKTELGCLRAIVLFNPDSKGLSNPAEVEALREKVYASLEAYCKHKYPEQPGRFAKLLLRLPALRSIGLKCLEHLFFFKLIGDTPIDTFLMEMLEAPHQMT

[14] = biological target: Thyroid hormone receptor beta (Homo sapiens) (UniProt P10828); experiment: qHTS assay for small molecule agonists of thyroid hormone receptor beta signaling (AID 588545; calls by dose curve); conditions: TR-UAS-bla GripTite HEK 293, beta-lactamase ratio, agonist mode, 18 h; series mostly up to 76.7 µM
Thyroid hormone receptor beta (Homo sapiens), sequence (P10828 whole entry, looked up): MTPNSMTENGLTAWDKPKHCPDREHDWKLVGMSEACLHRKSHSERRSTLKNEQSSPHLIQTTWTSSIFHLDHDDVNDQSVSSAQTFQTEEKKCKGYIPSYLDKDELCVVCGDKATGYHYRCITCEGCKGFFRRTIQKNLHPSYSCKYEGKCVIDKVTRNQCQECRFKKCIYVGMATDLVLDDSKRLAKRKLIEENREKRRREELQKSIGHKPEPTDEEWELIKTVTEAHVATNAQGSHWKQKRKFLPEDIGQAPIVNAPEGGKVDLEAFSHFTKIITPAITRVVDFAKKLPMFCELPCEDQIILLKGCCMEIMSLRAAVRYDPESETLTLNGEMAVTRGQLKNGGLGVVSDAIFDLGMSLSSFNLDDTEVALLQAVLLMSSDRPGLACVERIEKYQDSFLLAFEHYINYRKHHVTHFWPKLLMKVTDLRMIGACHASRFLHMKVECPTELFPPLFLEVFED
Outline: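 Agonist activity was read as beta-lactamase CCF4 fluorescence (405 ex, 460/530 em), scaled between DMSO (0%) and 10 nM T3 (100%), then Hill-fitted for EC50 and efficacy. HEK 293 TR-UAS-bla cells in 2% charcoal/dextran FBS medium were exposed 18 h at 37 C.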

[15] = biological target: Thyroid hormone receptor beta (Homo sapiens) (UniProt P10828); experiment: qHTS assay for small molecule antagonists of thyroid hormone receptor beta signaling (AID 588547; active = well fitted inhibition curve with a large enough effect in the signal ratio, with a control signal flat, not every such curve was filed as active; the % refers to the signal ratio;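 note: cells stimulated with 0.4 nM T3 agonist during compound exposure; % is set by controls: 0 for no effect and ±100 for the full control effect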); conditions: TR-UAS-bla HEK293, beta-lactamase ratio, antagonist mode, 18 h
Outline: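 TR-UAS-bla GripTite HEK293 cells in 2% charcoal/dextran FBS medium were preincubated 4 h at 37 C, given compound (0.59 nM to 92 uM) plus 0.4 nM T3 (final) for 18 h, then CCF4 for 2 h at RT; Hill fit gave IC50.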

[16] = biological target: Nuclear receptor subfamily 1 group I member 2 (Rattus norvegicus) (UniProt Q9R1A7); experiment: qHTS assay for small molecule activators of the rat pregnane X receptor (rPXR) signaling pathway (AID 651751; call rule not given here; note: 0% is about no effect); conditions: rPXR reporter cells, luciferase (One-Glo), 24 h
Nuclear receptor subfamily 1 group I member 2 (Rattus norvegicus), sequence (Q9R1A7 whole entry, looked up): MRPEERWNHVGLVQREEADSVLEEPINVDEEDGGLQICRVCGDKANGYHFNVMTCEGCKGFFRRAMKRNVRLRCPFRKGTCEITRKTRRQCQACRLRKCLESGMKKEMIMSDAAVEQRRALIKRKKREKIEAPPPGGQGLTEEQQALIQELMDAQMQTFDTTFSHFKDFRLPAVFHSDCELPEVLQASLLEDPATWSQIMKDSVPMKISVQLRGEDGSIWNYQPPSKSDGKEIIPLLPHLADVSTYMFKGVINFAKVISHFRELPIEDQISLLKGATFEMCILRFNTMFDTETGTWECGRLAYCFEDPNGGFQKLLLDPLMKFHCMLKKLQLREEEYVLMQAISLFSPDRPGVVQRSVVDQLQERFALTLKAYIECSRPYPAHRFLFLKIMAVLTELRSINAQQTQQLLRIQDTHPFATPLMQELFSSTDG

[17] = qHTS assay for small molecule activators of the human pregnane X receptor (PXR) signaling pathway (AID 720659; call rule not given here; note: 0% is about no effect); conditions: DPX-2 HepG2 CYP3A4-luciferase, 24 h; series mostly up to 92.3 µM
[18] = Cellular Toxicity (caspase-3) HUV-EC-C (AID 656); conditions: HUV-EC-C cells, caspase-3 activation (apoptosis), vehicle = 0, 100 µM tamoxifen = 100%; series mostly up to 92.2 µM;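 note: 0% = DMSO basal and 100% = 100 µM tamoxifen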
Outline: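 Luminescent Caspase-Glo 3/7 readout after 16 h, 37 °C compound exposure of HUV-EC-C endothelial cells, 1000 per well, complete medium. AC50 derived by Hill fitting, with DMSO as baseline and 100 uM tamoxifen as full activation.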

[19] = MultiTox-Fluor Cytotoxicity Assay - LYMP1-002 - Dead Cells (AID 960); conditions: LYMP1-002 lymphoblastoid cells, dead-cell protease fluorescence; series mostly up to 46.1 µM;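 note: 0% = DMSO and 100% = tetraoctylammonium bromide; nearly all actives have a fitted effect of over 60% in size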
Outline: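 Readout: fluorescence at 485/520 from cell-impermeant bis-AAF-R110 cleaved by proteases leaking from damaged cells. LYMP1-002 lymphoblastoid line, 16 hr compound treatment at 37 C, concentration-response in qHTS format; Hill-equation AC50 values.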

[20] = biological target: Mitogen-activated protein kinase 10 (Mus musculus) (UniProt Q61831); experiment: JNK3 AlphaScreen Assay (AID 530; active = well fitted curve in either direction with a large enough effect, not every such curve was filed as active;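 note: kinase came from lysate of stimulated human HepG2 cells; signal reports phosphorylation of biotinylated GST-cJun 1-79 at Ser73 with 10 µM ATP; % is set by controls: 0 for no effect and ±100 for the full control effect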); conditions: JNK3 lysate, c-Jun phosphorylation; series mostly up to 57.1 µM
Outline: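 Biotinylated GST-cJun(1-79) served as substrate for JNK3 in HepG2 lysates stimulated with IL-1beta and TNF-alpha. ATP was 10 uM final, pH 7.6. Ser73 phosphorylation was quantified by AlphaScreen (680 nm excitation).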

Cc1cc(-c2cc(C)c(N)c(C)c2)cc(C)c1N
inactive: Potency [1] > 92 µM | Potency [2] > 92 µM | Potency [3] | Potency [4] | Potency [5] | outcome [6] | Potency [7] | Potency [8] | Potency [9] | Potency [10] | Potency [11] | outcome [12] | outcome [13] | Potency [14] | activity change % (negative = inhibition) [15] 5.74% | max response [16] 14.1% | outcome [17]

Clc1cccc(Cl)c1Cl
inactive: Potency [1] > 92 µM | Potency [2] > 92 µM | Potency [3] | outcome [18] | Potency [5] | Potency [19] | outcome [6] | Potency [7] | Potency [8] | Potency [9] | Potency [10] | Potency [11] | outcome [12] | outcome [13] | Potency [14] | activity change % (negative = inhibition) [15] -6.61% and -16.3% | max response [16] -2.59% and 0.772% | outcome [17]

Nc1cc(Cl)ccc1Cl
inactive: Potency [1] > 92 µM | Potency [2] > 92 µM | Potency [20] | Potency [3] | outcome [18] | Potency [4] | Potency [5] | Potency [19] | outcome [6] | Potency [7] | Potency [8] | Potency [9] | Potency [10] | Potency [11] | Potency [14] | activity change % (negative = inhibition) [15] 16.8% | max response [16] 4.7% | outcome [17]

CC(=O)NNc1ccccc1
inactive: Potency [1] > 92 µM | Potency [2] > 92 µM | Potency [20] | Potency [3] | Potency [5] | outcome [6] | Potency [7] | Potency [8] | Potency [9] | Potency [10] | Potency [11] | outcome [12] | Potency [14] | activity change % (negative = inhibition) [15] -1.14% | max response [16] -6.67% | outcome [17]

CC(Cl)(Cl)Cl
inactive: Potency [1] > 92 µM | Potency [2] > 92 µM | Potency [20] | Potency [3] | outcome [18] | Potency [4] | outcome [6] | Potency [7] | Potency [8] | Potency [9] | outcome [12] | outcome [13] | Potency [14] | activity change % (negative = inhibition) [15] 0.316% and -7.15% | max response [16] -1.71% and -2.72% | outcome [17]

N#CCCC#N
inactive: Potency [1] > 92 µM | Potency [2] > 92 µM | Potency [20] | Potency [3] | outcome [18] | Potency [4] | Potency [5] | Potency [19] | outcome [6] | Potency [7] | Potency [8] | Potency [9] | Potency [10] | Potency [11] | outcome [12] | outcome [13] | Potency [14] | activity change % (negative = inhibition) [15] 5.23% | max response [16] 2.24% | outcome [17]

S=C1NCCN1
inactive: Potency [1] > 92 µM | Potency [2] > 92 µM | Potency [20] | Potency [3] | outcome [18] | Potency [4] | Potency [5] | Potency [19] | outcome [6] | Potency [7] | Potency [8] | Potency [9] | Potency [10] | Potency [11] | outcome [12] | outcome [13] | Potency [14] | activity change % (negative = inhibition) [15] -23.2% and -6.83% | max response [16] 6.01% and -10.7% | outcome [17]
